According to PubChem BioAssay (Tox21):
Values joined by “and” are separate entries in the source; they are usually repeats but may differ in a detail not shown here. Equal entries are not always repeated. Inconclusive results are not listed. Where a call stands in place of a potency, no number is given. Some structures have more than one record in an assay (separate samples or runs), and their calls can disagree. Active and inactive are the calls of the source. The call rests on the fitted dose curve; in most records, active means well fitted activation curve with a large enough effect in the repeat runs; inconclusive means weak or mixed curves; inactive means flat fitted curve, though single readings scatter.

Experiment: A CellTox Green Cytotoxicity Assay to monitor cytotoxicity in HEK293 cells - 32 hour (AID 1224881); further: nearly all actives have a fitted effect of over 40% in size
Settings: CellTox Green fluorescence; series mostly up to 76.8 µM; cytotoxicity increase: at the top concentration
From the text: National Center for Advancing Translational Sciences [NCATS]
NIH Chemical Genomics Center [NCGC]
U.S. Environmental Protection Agency [EPA]
National Institutes of Environmental Health Sciences [NIEHS]
National Toxicology Program [NTP]
Cell-based models are critical for drug discovery. Determining the natural cytotoxic effects resulting from test compounds is an essential research activity. A CellTox Green Cytotoxicity Assay to monitor cytotoxicity in real time of continues cell culture during 40 hours of the compound treatment was used to screen Tox21 10K library compounds in Hek293 cells. CellTox Green Cytotoxicity Assay is a nonlytic, homogeneous, biofluorescent method to measure cytotoxicity in cell culture after experimental manipulation. The assay system uses a proprietary asymmetric cyanine dye that is excluded from viable cells but preferentially stains the dead cell's DNA. […] Viable cells produce no appreciable increases in fluorescence. Therefore, the fluorescence signal produced by the binding interaction with dead cell DNA is proportional to cytotoxicity.
The mixture of Hek293 cell suspension and reagents were dispensed at 600cells/6 ul/well in 1536-well tissue culture treated black solid bottom plates using a Multidrop dispenser. After the assay plates were incubated at a 37 C/5% CO2 incubator for 5 hours, 23 nL of compounds dissolved in DMSO, positive and negative controls was transferred to the assay plate by a pintool work station. The plates were incubated at 37 C for 40 hours. The fluorescence intensity were measured at 0h, 8h, 16h, 24h, 32h and 40h time points using ViewLux plate reader during compound treatment.
Potency means the concentration at half of the fitted maximal effect.

Row | SMILES | Potency | cytotoxicity increase
1 | CCCCC(CC)COC(=O)c1ccc(N(C)C)cc1 (stereo not given) | inactive | –
2 | OC[C@H]1O[C@@H]2O[C@H]3[C@H](O)[C@@H](O)[C@@H](O[C@H]4[C@H](O)[C@@H](O)[C@@H](O[C@H]5[C@H](O)[C@@H](O)[C@@H](O[C@H]6[C@H](O)[C@@H](O)[C@@H](O[C@H]7[C@H](O)[C@@H](O)[C@@H](O[C@H]8[C@H](O)[C@@H](O)[C@@H](O[C@H]1[C@H](O)[C@H]2O)O[C@@H]8CO)O[C@@H]7CO)O[C@@H]6CO)O[C@@H]5CO)O[C@@H]4CO)O[C@@H]3CO | inactive | –
3 | COc1ccc(C(=O)CC(=O)c2ccc(C(C)(C)C)cc2)cc1 | – | 3.14% (inactive)
4 | COC(=O)C1=C(C)NC(C)=C(C(=O)OCCN(C)Cc2ccccc2)C1c1cccc([N+](=O)[O-])c1 (stereo not given) | inactive | –
5 | CN1C(C(=O)Nc2ccccn2)=C(O)c2ccccc2S1(=O)=O | inactive | –
6 | c1cc(-c2ccncc2)ccn1 | inactive | –
7 | CCC(C)c1ccccc1O (stereo not given) | 38.6 µM (active) | –
8 | NNc1ccc(C(=O)O)cc1 | inactive | –
9 | CCCCNS(=O)(=O)c1ccccc1 | inactive | –
10 | CCCCC/C=C/C=C/C=O | 54.5 µM (active) | –
11 | COc1cccc2c1C(=O)c1c(O)c3c(c(O)c1C2=O)C[C@@](O)(C(=O)CO)C[C@@H]3O[C@H]1C[C@H](N)[C@H](O)[C@H](C)O1 | inactive | –
12 | CC(C)=CCCC(C)CCO (stereo not given) | – | -1.97% (inactive)
13 | CNCCCC12CCC(c3ccccc31)c1ccccc12 | 49 µM (active) | –
14 | CCCCC(CC)COP(=O)(OCC(CC)CCCC)OCC(CC)CCCC (stereo not given) | inactive | –
15 | Cn1cnc([N+](=O)[O-])c1Sc1ncnc2nc[nH]c12 | 30.7 µM (active) and inactive | –
16 | O=[N+]([O-])c1ccc2c(c1)Cc1ccccc1-2 | inactive | –
17 | c1ccncc1 | inactive | –
18 | O=C(Nc1ccc(Cl)cc1)Nc1ccc(Cl)c(Cl)c1 | inactive | –
19 | Cc1cccc(C(=O)O)c1 | inactive | –
20 | O=c1oc(=O)c2cc3c(=O)oc(=O)c3cc12 | inactive | –

Row | SMILES | Potency | cytotoxicity increase
21 | COc1cc([C@@H]2c3cc4c(cc3[C@H](O)[C@H]3COC(=O)[C@H]23)OCO4)cc(OC)c1OC | inactive | –
22 | Nc1ncn([C@@H]2O[C@H](CO)[C@@H](O)[C@H]2O)c(=O)n1 | inactive | –
23 | COC(=O)c1ccccc1 | inactive | –
24 | C=CC(C)(CCC=C(C)C)OC(C)=O (stereo not given) | inactive | –
25 | CC(C)(C)NC(=O)[C@H]1CC[C@H]2[C@@H]3CC[C@H]4NC(=O)C=C[C@]4(C)[C@H]3CC[C@]12C | inactive | –
26 | OC1CCCCCCCCCCC1 | inactive and 43.6 µM (active) | –
27 | CN(C)CCC=C1c2ccccc2CCc2ccccc21 | – | 9.42% [at 35.3 µM] (inactive)
28 | Nc1ccccc1N | 50.1 µM (active) | –
29 | O=C(COc1ccc(Cl)cc1)N1CCN(Cc2ccc3c(c2)OCO3)CC1 | inactive | –
30 | CC(C)OC(=O)C(C)(C)Oc1ccc(C(=O)c2ccc(Cl)cc2)cc1 | inactive | –
31 | O=P(O)(O)O | – | -20.6% (inactive)
32 | C[C@]12CCC(=O)C=C1CC[C@@H]1[C@@H]2C(=O)C[C@@]2(C)[C@H]1CC[C@]2(O)C(=O)CO | inactive | –
33 | CCCCOCCOCCO | inactive | –
34 | COc1c(Cl)c(Cl)c(Cl)c(Cl)c1Cl | inactive | –
35 | O=C(c1ccccc1)c1ccccc1O | – | 14.4% (inactive)
36 | O=CCc1ccccc1 | inactive | –
37 | OC(CCl)CCl | inactive | –
38 | O=C=Nc1ccc(Cc2ccc(N=C=O)cc2)cc1 | inactive | –
39 | C[Si](C)(C)O[Si](C)(C)C | inactive | –
40 | O=C(/C=C/c1ccccc1)OCc1ccccc1 | inactive | –
